Drawing on PubChem BioAssay (NCATS), this text covers Potency for 15 compounds.

Inconclusive results are not listed. Where a call stands in place of a potency, no number is given. Calls of active or inactive are those of the source. Calls follow the shape of the dose curve; as a rule, active = well fitted inhibition curve with a large enough effect; inconclusive = small, poorly fitted or top-dose-only effect; inactive = flat fitted curve, though single readings scatter.

This assay deals with Calcium and integrin-binding protein 1 (Homo sapiens) (UniProt Q99828). Description: Primary qHTS for Identification of Calcium Integrin Binding Protein 1 (CIB1) Competitor (AID 1508620).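 Also: GST tagged CIB1 binding a fluorescein labelled alphaIIb integrin peptide tracer; top concentration of the series differs between compounds.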 As to conditions: CIB1-GST / FITC-alphaIIb peptide fluorescence polarization; series mostly up to 114 µM. The procedure, abridged: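 CIB1-GST (1 uM final) and compound incubated 15 min at room temperature before adding FITC-alphaIIb peptide tracer (100 nM final). Competition for binding read by fluorescence polarization (ex 480, em 540) after another 15 min at room temperature.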
Chain of Calcium and integrin-binding protein 1 (Homo sapiens) (Q99828 whole entry, looked up): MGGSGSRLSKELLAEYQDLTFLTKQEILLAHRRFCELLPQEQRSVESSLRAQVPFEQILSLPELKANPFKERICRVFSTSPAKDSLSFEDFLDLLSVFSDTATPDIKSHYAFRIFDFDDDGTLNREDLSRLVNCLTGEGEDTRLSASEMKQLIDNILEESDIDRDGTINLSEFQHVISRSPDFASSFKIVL
(In qHTS, concentration-response curves come from the screen itself.)
For the compound `C=C(C)C(=O)O[C@H]1C[C@@](C)(O)C2(O)CCC(C)(/C=C3/OC(=O)C(COC)=C31)O2` (stereo not given in full), the Potency result is “inactive”. As for `COc1cc(F)c(F)c(Nc2ccc(I)cc2F)c1NS(=O)(=O)C1(CC(O)CO)CC1` (stereo not given), the entry is “inactive”; as for `CCCCCCCCn1cc(CN(CC)CC)c2cc(-c3cnc(N)nc3)ccc21`, “inactive”; as for `COc1ccc(S(=O)(=O)Nc2c(C)cc(C)cc2C)cc1`, “inactive”.

Consider `C=C(COC(=O)C(O)C(O)CN)C12OC1C1(C)C(=CC2=O)C(O)C(O)CC1C` (stereo not given), for which the Potency entry is “inactive”. Then `COc1cc2nc(N3CCN(C(=O)COc4c(OC)cccc4C(C)C)CC3)nc(N)c2cc1OC`, with “inactive”; and `N#Cc1ccc(-c2ccc(S(=O)(=O)Nc3cccc(N)n3)cc2)cc1`, with “inactive”; and `C[C@@H]1CC[C@@]23CC[C@]4(C)[C@@](C=CC5[C@@]6(C)CC[C@H](O)C(C)(C)C6CC[C@]54C)(OC2=O)C3[C@H]1C` (stereo not given in full), with “inactive”. As for `COc1c(CCC(=O)O)cccc1O[C@@H]1O[C@H](CO)[C@@H](O)[C@H](O)[C@H]1O`, the entry is “inactive”; as for `O=C(Nc1ccc(-n2nc(C(F)(F)F)cc2C(F)(F)F)cc1)c1ccncc1F`, “inactive”. Then `O=C(COc1ccc2ccccc2c1Br)Nc1cccnc1`, with “inactive”; and `C=C1[C@H]2CC[C@H](C(=O)O)[C@@]23CC[C@H](C3)C1(C)C`, with “inactive”.

For the compound `O[C@@](Cc1ncc(CC2(C(F)(F)F)CC2)[nH]1)(c1ccc(-n2cccn2)cc1)C(F)(F)F`, the Potency entry was “inactive”. As for `Cc1ccc(OC[C@H](O)[C@H](C)NC(C)C)c2c1CCC2`, the entry is “inactive”; as for `CCOC(=O)c1cnc2ccc(-c3cncc(NS(=O)(=O)c4ccccc4)c3)cn12`, “inactive”.
